Screening data from PubChem.
PI5P4Ka inh: inhibitors of human PI5P4K alpha | max response, % | P48426 | 330,000 tested, 1.2% active | AID 652105 | PI5P4Kalpha enzyme, ADP-Glo luminescence, 60 min; active compounds read low; active = max response of -50% or lower; inconclusive = between -30% and -50%; inactive = -30% or higher; also: value at the top dose of about 77 µM
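Controls without substrate or without enzyme flank wells where PI5P4Kalpha converts substrate using 5 microM ATP (final). Incubation lasts 60 minutes at room temperature; ADP formed is read by ADP-Glo luminescence.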
FEN1 inh: human FEN1 inhibition; AID 588795; Potency, µM (doses to about 114 µM), usual class: inhibitors; 390,000 tested, 0.35% active; Recombinant FEN1 flap cleavage, fluorescence, 15 min; also: nearly all actives have a fitted effect of over 65% in size
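Recombinant FEN1 (10 nM) was preincubated with pin-transferred compounds for 15 min at room temperature, then flap DNA substrate (50 nM final) was added. Plates were read at 0 and 15 min, and normalized concentration–response data were fitted to a four-parameter Hill equation.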
APEX1 inh: APE1 (human) endonuclease inhibition | P27695 | recombinant APE1, TAMRA/BHQ-2 abasic DNA cleavage fluorescence | Potency, µM (highest dose often 65.8 µM), hits mostly inhibitors | 350,000 tested, 0.35% active | AID 2517; also: nearly all actives have a fitted effect of over 55% in size
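0.75 nM APE1 + cpd, 15 min RT; start w/ 50 nM TAMRA/BHQ-2 THF-abasic dsDNA; kinetic fluor 525/598 nm ×3 reads @60 s; Δ(read3−read1); normalized to DMSO and NSC13755 control wells.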
RECQ1 helicase: inhibitors of human RECQ1 DNA helicase | Potency, µM (top dose mostly 57.3 µM), usual class: inhibitors | P46063 | RECQ1 DNA unwinding, red fluorescence kinetic read | AID 2549 | 240,000 tested, 0.54% active; also: nearly all actives have a fitted effect of over 30% in size
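50 nM RECQ1T1 preincubated 15 min with compound in Tris pH 8.0 buffer with MgCl2, DTT, Tween-20 and 2.5 ug/ml poly(dI-dC); started with 200 nM TAMRA/BHQ-2 forked duplex and 2 mM ATP. Unwinding read as fluorescence (525/598 nm), two reads 2 h apart.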
BLM helicase inh-1: inhibitors of human Bloom syndrome helicase BLM; P54132; recombinant BLM DNA unwinding, fluorescence dequenching; Potency, µM (top dose mostly 56.1 µM), actives largely listed as inhibitors; 350,000 tested, 0.2% active; AID 2528; also: nearly all actives have a fitted effect of over 35% in size
WRN helicase inh-1: inhibitors of human WRN helicase; Q14191; WRN helicase unwinding, fluorescent forked duplex, kinetic; Potency, µM (highest dose often 114 µM), actives largely listed as inhibitors; 360,000 tested, 0.46% active; also: nearly all actives have a fitted effect of over 55% in size
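WRN at 20 nM final preincubated with compound 15 min at room temperature; reaction started with 100 nM fluorophore/quencher forked duplex oligonucleotide and 2 mM ATP final. Unwinding followed kinetically by red fluorescence (ex 525, em 598 nm).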
WRN helicase inh-2: confirmation of human WRN helicase inhibitors. shares compounds with WRN helicase inh-1. Potency, µM (series often up to 57.1 µM), usual class: inhibitors. 610 tested, 63% active. AID 720497. WRN helicase DNA unwinding, fluorescence kinetic; also: nearly all actives have a fitted effect of over 65% in size
TO displacement: counter-screen for WRN helicase inhibitors: DNA binding | shares compounds with WRN helicase inh-1 | 610 tested, 10% active | thiazole orange DNA binding displacement, fluorescence | Potency, µM (highest dose often 57.1 µM), usual class: inhibitors | AID 720499;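 also: drop in dye fluorescence marks compound binding to DNA; nearly all actives have a fitted effect of over 60% in size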
BLM helicase inh-2: counter-screen for WRN helicase inhibitors: human BLM helicase inhibition; shares compounds with WRN helicase inh-1; Recombinant BLM helicase DNA unwinding, red fluorescence; Potency, µM (doses to about 57.1 µM), usual class: inhibitors; 610 tested, 60% active; AID 720503; also: nearly all actives have a fitted effect of over 60% in size
Hits are given with their value; [ ] = remark or other dose. Shown are actives, neighbours in structure and some others; about 1.5% of the full set was active somewhere. Unless noted, calls follow the shape of the dose curve; as a rule, active = well fitted curve in the direction sought with a large enough effect; inconclusive = small, poorly fitted or top-dose-only effect, or another doubt; inactive = no such curve, though single readings can be large; an effect the other way counts as inactive or inconclusive.

`COC1=C(OC)C(=O)C(Sc2ccc3ccccc3c2)=CC1=O` gave PI5P4Ka inh -91, FEN1 inh inactive, WRN helicase inh-1 20µM, WRN helicase inh-2 inactive, TO displacement inactive and BLM helicase inh-2 inactive.
Screening O=[N+]([O-])c1ccc(Oc2ccc(S(=O)(=O)Nc3ccccc3)cc2)cc1 returned PI5P4Ka inh inactive, FEN1 inh inactive, APEX1 inh inactive, RECQ1 helicase inactive, BLM helicase inh-1 inactive and WRN helicase inh-1 inactive.
Screening Cc1ccc(-c2[nH]c(-c3ccc(C(=O)O)cc3)nc2-c2ccccc2)cc1 returned PI5P4Ka inh inactive, FEN1 inh inactive, APEX1 inh inactive, RECQ1 helicase inactive, BLM helicase inh-1 inactive, WRN helicase inh-1 inconclusive, WRN helicase inh-2 24µM, TO displacement inactive and BLM helicase inh-2 inconclusive.
For C#CC(C)OC(=O)Nc1cccc(Cl)c1 (configuration not stated) the results were APEX1 inh inactive, RECQ1 helicase inactive and BLM helicase inh-1 inactive.
C/C=C/c1ccc(OCCCNC(C)CC)c(OC)c1 (configuration not stated) was read as PI5P4Ka inh inactive, FEN1 inh inactive, APEX1 inh inactive, RECQ1 helicase inactive, BLM helicase inh-1 inactive, WRN helicase inh-1 inconclusive, WRN helicase inh-2 inactive, TO displacement inactive and BLM helicase inh-2 inactive.
`Cn1cnc([N+](=O)[O-])c1S(=O)(=O)c1ccc(Cl)cc1` gave PI5P4Ka inh inactive, FEN1 inh inactive, APEX1 inh inactive, RECQ1 helicase inactive, BLM helicase inh-1 inactive, WRN helicase inh-1 inconclusive, WRN helicase inh-2 inactive, TO displacement inactive and BLM helicase inh-2 inactive.
Cc1ccc(OCC(=O)N(C)CC(=O)NCc2ccco2)c(Br)c1 was read as PI5P4Ka inh inconclusive, FEN1 inh inactive, APEX1 inh inconclusive and WRN helicase inh-1 inconclusive.
CCN(CC)c1ccc(C(=O)NNC(=O)CCl)cc1 was read as PI5P4Ka inh inactive, FEN1 inh inactive, APEX1 inh inactive, RECQ1 helicase inactive, BLM helicase inh-1 inactive and WRN helicase inh-1 inactive.
`Nc1ccc2cccnc2c1` gave FEN1 inh inactive.
`Cc1nc2c(cc1C(=O)N/N=C/c1ccc(O)c(O)c1)c(=O)n(C)c(=O)n2C` gave PI5P4Ka inh inactive, FEN1 inh inactive, APEX1 inh inactive, RECQ1 helicase inactive, BLM helicase inh-1 inactive, WRN helicase inh-1 inconclusive, WRN helicase inh-2 inconclusive, TO displacement inactive and BLM helicase inh-2 inconclusive.
`Cc1cc(C)c2c(n1)sc1c(=O)n(-c3cc(Cl)ccc3C)nnc12` gave FEN1 inh inactive and BLM helicase inh-1 inactive.
COc1ccc(S(=O)(=O)Oc2ccc3ccccc3c2)cc1 was read as PI5P4Ka inh inactive, FEN1 inh inactive, APEX1 inh inactive, RECQ1 helicase inactive, BLM helicase inh-1 inactive and WRN helicase inh-1 inactive.
For O=C(CCCN1C(=O)/C(=C\c2ccco2)SC1=S)Nc1ccc(O)cc1C(=O)O the results were PI5P4Ka inh inconclusive, FEN1 inh 50µM, APEX1 inh inconclusive, BLM helicase inh-1 inactive, WRN helicase inh-1 16µM, WRN helicase inh-2 7.6µM, TO displacement inconclusive and BLM helicase inh-2 22µM.
Screening O=S(=O)(Cc1ccccc1)N(O)c1ccccc1 returned PI5P4Ka inh inactive, FEN1 inh inactive, APEX1 inh inactive, BLM helicase inh-1 inactive, WRN helicase inh-1 inconclusive, WRN helicase inh-2 inactive, TO displacement inactive and BLM helicase inh-2 inactive.
